A selection: hits, their analogues and other compounds. The true share with any hit is near 31%.
CYP2C19 inh = blocks human cytochrome P450 2C19 | actives 21% (n = 96,000) | CYP2C19 Supersomes, luciferin-H EGE luminescence, 30 min | inhibition, % at 5 µM;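 active means CYP2C19 inhibition above a set limit at 5 µM in the primary screen, cut at about 50% in these data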
PLAP activator = activators of human placental alkaline phosphatase; P05187; actives 1.2% (n = 96,000); activation fold at 20 µM; purified PLAP enzyme, luminescent substrate read-out; active compounds read high; in the data active means activation fold above about 2
Target sequence (P05187 whole entry, looked up): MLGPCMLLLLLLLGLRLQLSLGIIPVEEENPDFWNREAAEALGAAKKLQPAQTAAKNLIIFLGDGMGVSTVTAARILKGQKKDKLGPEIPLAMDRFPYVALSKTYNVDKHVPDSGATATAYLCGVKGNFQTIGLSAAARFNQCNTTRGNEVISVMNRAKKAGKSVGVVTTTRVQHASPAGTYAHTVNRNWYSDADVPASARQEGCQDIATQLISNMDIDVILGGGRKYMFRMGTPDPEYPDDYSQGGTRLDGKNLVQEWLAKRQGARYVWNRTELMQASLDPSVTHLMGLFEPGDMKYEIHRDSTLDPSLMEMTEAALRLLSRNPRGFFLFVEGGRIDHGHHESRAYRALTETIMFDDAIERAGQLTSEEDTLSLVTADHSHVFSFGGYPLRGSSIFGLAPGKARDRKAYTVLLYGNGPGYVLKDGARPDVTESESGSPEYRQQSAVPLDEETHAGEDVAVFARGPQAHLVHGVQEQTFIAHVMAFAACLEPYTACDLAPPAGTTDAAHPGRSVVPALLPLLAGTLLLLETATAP
CYP2C9 inhib = inhibitors of human CYP2C9. P11712. CYP2C9 Supersomes, luciferin-H conversion, luminescence. inhibition, % at 5 µM. actives 20% (n = 96,000). AID 777;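 active means blocking of liver enzyme CYP2C9 beyond about 50% at 5 µM, limit read from the data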
CYP2C19 activ = cytochrome P450 2C19 (human) activation; recombinant CYP2C19, luciferin-H EGE luminescence; active compounds read high; 0 = fully inhibited enzyme, 1 = untreated enzyme; activation factor at 5 µM; 96,000 tested, under 10 active;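 active means activation factor of at least 2 at 5 µM in the primary screen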
CYP2C9 act = activators of human CYP2C9; P11712; recombinant CYP2C9, luciferin-H conversion, luminescence; active compounds read high; factor 1 = untreated enzyme, 0 = blocked; activation factor at 5 µM; actives 1.4% (n = 96,000); AID 1024;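 active means activation factor of 2 or more for CYP2C9 at a 5 µM dose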
A number is an active result.

For Cc1ccc(-c2nc(CSCC(=O)N3CCOCC3)c(C)o2)cc1 the results were CYP2C19 inh inactive, PLAP activator inactive, CYP2C9 inhib inactive, CYP2C19 activ inactive and CYP2C9 act inactive.
CC(C)N(Cc1nc(-c2ccccc2)no1)C(=O)Cc1ccccc1 was read as CYP2C19 inh 89, PLAP activator inactive, CYP2C9 inhib 71, CYP2C19 activ inactive and CYP2C9 act inactive.
Screening O=C(Nc1ccc(NC(=O)C2CCCCC2)nc1)c1ccco1 returned CYP2C19 inh 61, PLAP activator inactive, CYP2C9 inhib inactive, CYP2C19 activ inactive and CYP2C9 act inactive.
For O=C(c1cccs1)N1CCN(S(=O)(=O)N2CCCCC2)CC1 the results were CYP2C19 inh inactive, PLAP activator inactive, CYP2C9 inhib inactive, CYP2C19 activ inactive and CYP2C9 act inactive.
For CCC(C)(C)n1nnnc1C(C(C)C)N1CCC(C(N)=O)CC1 (stereo not drawn) the results were CYP2C19 inh inactive, PLAP activator inactive, CYP2C9 inhib inactive, CYP2C19 activ inactive and CYP2C9 act inactive.
For Cc1onc(-c2ccccc2Cl)c1C(=O)NCC1CCCO1 (stereo not drawn) the results were CYP2C19 inh inactive, PLAP activator inactive, CYP2C9 inhib inactive, CYP2C19 activ inactive and CYP2C9 act inactive.
For C=CCOC(=O)c1[nH]c2c(c1C)C(=O)CC(c1cc(OC)c(OC)c(OC)c1)C2 (stereo not drawn) the results were CYP2C19 inh 61.4, PLAP activator inactive, CYP2C9 inhib 87.1, CYP2C19 activ inactive and CYP2C9 act inactive.
`Cc1c(NC(=O)CSc2nc3ccccc3s2)c(=O)n(-c2ccccc2)n1C` gave CYP2C19 inh inactive, PLAP activator inactive, CYP2C9 inhib inactive, CYP2C19 activ inactive and CYP2C9 act inactive.
For COc1nc(C#N)nc(N(C)C)n1 the results were CYP2C19 inh inactive, PLAP activator inactive, CYP2C9 inhib inactive, CYP2C19 activ inactive and CYP2C9 act inactive.
Screening Cc1cc(Cl)ccc1Oc1nccc(N(C)C)c1C#N returned CYP2C19 inh inactive, PLAP activator inactive, CYP2C9 inhib 61, CYP2C19 activ inactive and CYP2C9 act inactive.
Brc1cccc(OCCOCCn2ccnc2)c1 was read as CYP2C19 inh 100, PLAP activator inactive, CYP2C9 inhib 99, CYP2C19 activ inactive and CYP2C9 act inactive.
COc1ccc(-n2ccnc2SCC(=O)Nc2ccccc2)cc1 was read as CYP2C19 inh 59.9, PLAP activator inactive, CYP2C9 inhib 59.5, CYP2C19 activ inactive and CYP2C9 act inactive.
`COc1ccc(-c2nc(CNS(=O)(=O)c3ccc(OC)c(OC)c3)cs2)cc1` gave CYP2C19 inh 82, PLAP activator inactive, CYP2C9 inhib 55, CYP2C19 activ inactive and CYP2C9 act inactive.
COc1ccccc1NC(=O)COC(=O)c1cnccn1 was read as CYP2C19 inh inactive, PLAP activator inactive, CYP2C9 inhib inactive, CYP2C19 activ inactive and CYP2C9 act inactive.
CCN=C1SC(C(=O)Nc2ccccc2)CC(=O)N1CC (stereo not drawn) was read as CYP2C19 inh inactive, PLAP activator inactive, CYP2C9 inhib inactive, CYP2C19 activ inactive and CYP2C9 act inactive.
For CC(Oc1ccccc1)C(=O)Nc1ccc(C(N)=O)cc1 (stereo not drawn) the results were CYP2C19 inh inactive, PLAP activator inactive, CYP2C9 inhib inactive, CYP2C19 activ inactive and CYP2C9 act inactive.
CCn1c(CS(=O)Cc2ccc(Cl)cc2Cl)nnc1SCc1c(Cl)cccc1Cl (stereo not drawn) was read as CYP2C19 inh inactive, PLAP activator inactive, CYP2C9 inhib inactive, CYP2C19 activ inactive and CYP2C9 act inactive.
Screening O=C1CSc2ccccc2N1Cc1ccc(F)cc1 returned CYP2C19 inh 69, PLAP activator inactive, CYP2C9 inhib 70, CYP2C19 activ inactive and CYP2C9 act inactive.
`COCCN(CCOC)S(=O)(=O)c1ccc(OC)cc1` gave CYP2C19 inh inactive, PLAP activator inactive, CYP2C9 inhib inactive, CYP2C19 activ inactive and CYP2C9 act inactive.
`CCC(=C(c1ccc(OC)cc1)c1ccc(OC)cc1)c1cn(CC(O)CN2CCN(C)CC2)c2ccccc12` (stereo not drawn) gave CYP2C19 inh inactive, PLAP activator inactive, CYP2C9 inhib 70.4, CYP2C19 activ inactive and CYP2C9 act inactive.
CCCNC(=O)c1cccc(Cn2nc(C)c(Br)c2C)c1 was read as CYP2C19 inh 85.2, PLAP activator inactive, CYP2C9 inhib 63.2, CYP2C19 activ inactive and CYP2C9 act inactive.
